According to publication PMC8384837, “Expanding the binding specificity for RNA recognition by a PUF domain”:

Experiments:
[1] = target: PUM1 PUF domain R3-EWG (Homo sapiens, UniProt Q14671 828-1176, C935E;R936W;Q939G); assay: yeast three-hybrid, YBZ-1, SC-Leu-His + 0.5 mM 3-AT, 4 days; conditions: tags: N-Gal4 AD-HA kept; label: inside an RPR1-promoter hybrid RNA with tandem MS2 sites; ssRNA
Outline: (§1)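 A centromeric plasmid in strain YBZ-1 co-expressed Pumilio-1 PUF domain libraries, randomized at the three base-contacting residues of each repeat, with matching RNA elements; the strain carries a LexA–MS2 coat fusion and a HIS3 reporter. After four days on SC-Leu (input) or SC-Leu-His + 0.5 mM 3-AT (selection), the repeat regions were PCR-amplified and Illumina-sequenced. The interaction score is the log change in variant frequency from input to selection, using log2 and a pseudocount of 1 where absent.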

[2] = target: PUM1 PUF domain R2-AWW (Homo sapiens, UniProt Q14671 828-1176, N899A;Y900W;Q903W); assay: as above; conditions: tags: N-Gal4 AD-HA kept; label: inside an RPR1-promoter hybrid RNA with tandem MS2 sites; ssRNA
Sequence of PUM1 PUF domain R2-AWW (Q14671 828-1176 N899A/Y900W/Q903W): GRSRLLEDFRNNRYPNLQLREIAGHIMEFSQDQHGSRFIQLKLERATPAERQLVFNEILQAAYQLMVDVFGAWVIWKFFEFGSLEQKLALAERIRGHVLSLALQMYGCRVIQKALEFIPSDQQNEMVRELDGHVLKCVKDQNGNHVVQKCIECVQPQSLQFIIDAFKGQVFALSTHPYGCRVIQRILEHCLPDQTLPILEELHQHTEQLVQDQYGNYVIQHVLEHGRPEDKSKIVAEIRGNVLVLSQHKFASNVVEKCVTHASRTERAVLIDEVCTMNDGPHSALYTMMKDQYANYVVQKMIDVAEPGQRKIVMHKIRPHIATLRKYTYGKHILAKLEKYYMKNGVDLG
Outline: as §1

Sequence of PUM1 PUF domain R3-EWG (Q14671 828-1176 C935E/R936W/Q939G): as the sequence (Q14671 828-1176 N899A/Y900W/Q903W) above, with A72N, W73Y, W76Q, C108E, R109W, Q112G counted along it

Sequence	binding signal [1]	binding signal [2]
GGCUAGAACUAGUGGAUCCCCCGGCGCCCGGCGGCUCGAGCCCGGGUAAGUGUAAUUAGUCUGCAUGCCGCCGGGCGCCAUGCCUGCAGGUCGACUCUAGAAAACAUG	3.95 log2 enrichment (interaction score)	–
GGCUAGAACUAGUGGAUCCCCCGGCGCCCGGCGGCUCGAGCCCGGGUAAGUGUAAAAAGUCUGCAUGCCGCCGGGCGCCAUGCCUGCAGGUCGACUCUAGAAAACAUG	–	7.76 log2 enrichment (interaction score)
GGCUAGAACUAGUGGAUCCCCCGGCGCCCGGCGGCUCGAGCCCGGGUAAGUGUAAGUAGUCUGCAUGCCGCCGGGCGCCAUGCCUGCAGGUCGACUCUAGAAAACAUG	4.81 log2 enrichment (interaction score)	–
